sEH activator = soluble epoxide hydrolase (human) activation; P34913; purified human sEH enzymatic activity, activator screen; activation, % at 2 µM; actives 0.04% (n = 91,000); AID 717; in the data active = activation above about 37%
Measles CPE = protection of cells from measles virus. actives 1.5% (n = 140,000). protection (pct of control), % at 4 µM. Measles virus-infected cells, CPE protection, absorbance. AID 841; in the data active = protection mostly above about 24%, no sharp cut-off; inactive = mostly below about 26%
PTPN22 inh 2 = blocks human PTPN22 phosphatase activity | Q9Y2R2 | recombinant LYP catalytic domain, DiFMUP fluorescence | inhibition, % at 2 µM | actives 0.21% (n = 96,000) | AID 640;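 active = inhibition at 2 µM at or above a set limit, the screen mean plus 3 SD, cut at about 24% in these data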
Target sequence (Q9Y2R2 whole entry, looked up, the tested form may be a part): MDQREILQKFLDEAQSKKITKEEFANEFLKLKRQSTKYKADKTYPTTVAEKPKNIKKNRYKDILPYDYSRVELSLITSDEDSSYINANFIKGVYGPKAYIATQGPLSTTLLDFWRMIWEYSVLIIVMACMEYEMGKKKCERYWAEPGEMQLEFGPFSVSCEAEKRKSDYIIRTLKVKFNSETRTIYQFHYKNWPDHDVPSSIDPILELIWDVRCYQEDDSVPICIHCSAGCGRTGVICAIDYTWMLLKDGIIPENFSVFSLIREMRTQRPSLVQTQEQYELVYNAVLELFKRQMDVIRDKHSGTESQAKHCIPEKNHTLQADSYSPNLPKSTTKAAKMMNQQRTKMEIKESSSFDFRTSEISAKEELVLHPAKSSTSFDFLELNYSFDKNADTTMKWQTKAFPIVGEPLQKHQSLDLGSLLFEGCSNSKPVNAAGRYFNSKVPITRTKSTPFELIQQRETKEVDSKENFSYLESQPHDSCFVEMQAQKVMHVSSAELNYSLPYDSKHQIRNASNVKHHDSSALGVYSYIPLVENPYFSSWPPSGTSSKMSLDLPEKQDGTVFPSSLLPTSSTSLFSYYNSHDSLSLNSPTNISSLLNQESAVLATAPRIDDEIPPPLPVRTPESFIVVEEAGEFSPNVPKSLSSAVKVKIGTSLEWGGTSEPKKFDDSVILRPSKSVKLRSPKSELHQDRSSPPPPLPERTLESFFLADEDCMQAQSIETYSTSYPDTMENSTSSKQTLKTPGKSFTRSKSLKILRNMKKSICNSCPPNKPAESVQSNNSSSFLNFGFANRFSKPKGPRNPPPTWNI
sEH inh = blocks human soluble epoxide hydrolase activity; AID 707; inhibition, % at 2 µM; recombinant human sEH enzymatic activity assay; actives 0.34% (n = 91,000); in the data active = inhibition above about 80%
LYP act = increases human PTPN22 phosphatase activity; Q9Y2R2; recombinant LYP, DiFMUP fluorescence; 0 = plate median, 100 = signal doubled; activation, % at 2 µM; actives 0.11% (n = 96,000);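 active = activation at 2 µM above a set limit, the mean plus 5 SD, cut at about 37% in these data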
Each line names hits and unclear results; the compound was inactive in the other large screens. Only some compounds are listed: those with a hit (about 1.7% of all), similar ones and a draw of the others.

CCCCNC(=O)CCn1nc(-c2ccccc2)ccc1=O	Measles CPE 49.5 (no result: sEH activator, sEH inh)
O=C(O)C1C2CCC(C2)C1C(=O)NCCC1=CCCCC1 (stereo unspecified)	none (no result: sEH activator, PTPN22 inh 2, sEH inh, LYP act)
CCOC(=O)N1CCN(CC(=O)Nc2ccc(Oc3ccccc3)cc2)CC1	none
O=S(=O)(Nc1ccc(Cc2ccncc2)cc1)c1cccs1	Measles CPE 46
O=C(CCc1nc2ccccc2[nH]c1=O)OCC(=O)c1ccc(Cl)cc1	Measles CPE 36.2
COCCNC(=O)CN1CCN(Cc2cccc(Cl)c2)C1=O	none
Cc1ccc(OC2=NS(=O)(=O)c3ccccc32)cc1	Measles CPE 27.7
COc1cc(OC)c(C2SCCS2)c(OC)c1	Measles CPE 33 (no result: sEH activator, PTPN22 inh 2, sEH inh, LYP act)
CCOc1cc(Cl)c(NC(C)=O)cc1OCC	none (no result: sEH activator, PTPN22 inh 2, sEH inh, LYP act)
COc1ccccc1CNC(=S)NC1CCCC1	none (no result: sEH activator, PTPN22 inh 2, sEH inh, LYP act)
O=C(O)CC/C(=C\c1cc([N+](=O)[O-])ccc1Cl)c1nc2ccccc2s1	none (no result: sEH activator, PTPN22 inh 2, sEH inh, LYP act)
CN1CCN(C(=O)C2(NC(=O)Nc3ccccc3Cl)CCCCC2)CC1	none
COc1ccccc1OC1=NS(=O)(=O)c2ccccc21	none
Cc1ccc(CCNC(=O)C2CCCN(S(=O)(=O)c3cccc4nsnc34)C2)cc1 (stereo unspecified)	sEH inh 83
Nn1cc(-c2ccccc2)nc1SCC(=O)N1CCN(S(=O)(=O)c2ccc3ccccc3c2)CC1	none
NC(=O)c1sc2nc3c(c(-c4cccnc4)c2c1N)CCC3	none
O=C(C(Sc1ccccc1)c1ccccc1)N1CCOCC1 (stereo unspecified)	none (no result: sEH activator, PTPN22 inh 2, sEH inh, LYP act)
Cn1c2ccccc2c2c(C(=O)NCc3ccco3)cn(C3CCCCC3)c(=O)c21	Measles CPE 42.3
O=C(CCCCn1c(=O)[nH]c2ccccc2c1=O)N1CCN(c2cccc(C(F)(F)F)c2)CC1	none
CC1CCN(c2cc(C#N)c(C#N)cc2[N+](=O)[O-])CC1	none
Cc1oc(-c2ccccc2F)nc1CN1CCC(C(=O)NCCC2=CCCCC2)CC1	Measles CPE 23.9, sEH inh 89.3
COc1ccc(CCN2C(=S)NC3CC2(C)Oc2ccc([N+](=O)[O-])cc23)cc1OC (stereo unspecified)	none
CCCCNC(=O)OCCNC(=O)Oc1cccc(C)c1	none
Cn1nc(C(=O)NCc2ccco2)c2ccccc2c1=O	Measles CPE 23.8 (no result: sEH activator, PTPN22 inh 2, sEH inh, LYP act)
CCCCN(C)C1=CC2=CC(=C(C#N)C#N)CCC2CC1 (stereo unspecified)	none (no result: sEH activator, PTPN22 inh 2, sEH inh, LYP act)
CCN(CC(=O)Nc1ccc2c(c1)CCC2)Cc1nc2ccccc2c(=O)[nH]1	none
CCOC(=O)c1c(NC(=O)CN2C(=O)NC3(CCC(C)CC3)C2=O)sc(C)c1-c1ccc(C)cc1 (stereo unspecified)	none (no result: sEH activator, PTPN22 inh 2, sEH inh, LYP act)
COc1ccc(C(=O)NC(NC(=S)Nc2ccc(S(N)(=O)=O)cc2)C(Cl)(Cl)Cl)cc1 (stereo unspecified)	none
Cc1ccc(S(=O)(=O)N(CC(=O)N2CCOCC2)C2CCCCC2)cc1	Measles CPE 17.4
CC1CCN(c2ccc(N3C(=O)C4CCCCC4C3=O)cc2[N+](=O)[O-])CC1 (stereo unspecified)	Measles CPE 48.5 (no result: sEH activator, PTPN22 inh 2, sEH inh, LYP act)
COc1ccc(OC)c(C2=NOC(C(=O)N3CCCc4ccccc43)C2)c1 (stereo unspecified)	Measles CPE 52.0
CSCCC(NC(=O)c1ccc(Cl)cc1)C(=O)OCC(=O)Nc1cc(Cl)ccc1C#N (stereo unspecified)	none (no result: sEH activator, PTPN22 inh 2, sEH inh, LYP act)
Cn1nnc2cc(C(=O)N3CCN(c4ccccc4)CC3)ccc21	Measles CPE 43.1
CCOC(=O)CN1C(=O)CN(c2ccc(C)c(C)c2)C1=O	none (no result: sEH activator, PTPN22 inh 2, sEH inh, LYP act)
CCOc1ccc(N(CC(=O)Nc2ccccc2C(=O)NC(C)CC)S(C)(=O)=O)cc1 (stereo unspecified)	none (no result: sEH activator, PTPN22 inh 2, sEH inh, LYP act)
OCCSc1ncnc2c1oc1ccccc12	none
CC(=O)/C(C#N)=C1\NC(=O)C(Cc2ccc(C)c(C)c2)S1 (stereo unspecified)	Measles CPE 69
CCNC(=O)COc1ccc(-c2ccccc2)cc1	Measles CPE 62
Cc1nn(Cc2ccccc2Cl)c(C)c1NC(=O)NC12CC3CC(CC(C3)C1)C2	sEH inh 91
Clc1ccc(NC2(c3nnnn3C3CCCCC3)CCCCC2)cc1	Measles CPE 50
COc1ccc(OC)c(NC(=S)NN2CCOCC2)c1	Measles CPE 57
O=C(CN1CCN(Cc2cccc(Cl)c2)C1=O)NCc1ccccn1	Measles CPE 34.2
Cc1cc(N2CCN(c3ccccc3)CC2)n2cc(-c3ccccc3)nc2n1	none
O=C(NCCC1=CCCCC1)C1CCN(C(=O)c2ccc(Br)cc2)CC1	Measles CPE 30.3 (no result: sEH activator, PTPN22 inh 2, sEH inh, LYP act)
O=C(CCc1ccc(S(=O)(=O)N2CCOCC2)cc1)N/N=C/c1ccc(O)c(O)c1O	none (no result: sEH activator, PTPN22 inh 2, sEH inh, LYP act)
Cc1cc(C(=O)N/N=C/c2cccn2C)no1	Measles CPE 43 (no result: sEH activator, PTPN22 inh 2, sEH inh, LYP act)
COCCOC(=O)C1=C(C)N(Cc2ccccc2)C(=O)NC1c1ccc(OC)cc1 (stereo unspecified)	Measles CPE 51.5
CC1CCCCN1CCCNC(=O)C1CCN(c2nc3ccccc3o2)CC1 (stereo unspecified)	none (no result: sEH activator, PTPN22 inh 2, sEH inh, LYP act)
CCCCNC(=O)OC(C)CNC(=O)Oc1cccc(C)c1 (stereo unspecified)	Measles CPE 43 (no result: sEH activator, PTPN22 inh 2, sEH inh, LYP act)
Cc1nc(NC(=O)CC(C)C)sc1-c1csc(Nc2ccc(Cl)cc2)n1	PTPN22 inh 2 50.6
COc1ccc(OC)c(C(=O)c2coc3ccc(OC(C)=O)cc23)c1	none (no result: sEH activator, PTPN22 inh 2, sEH inh, LYP act)
CC(OC(=O)CCCc1nc2ccccc2s1)C(N)=O (stereo unspecified)	Measles CPE 29
CCCN(CCC)CC(O)CN(c1ccccc1)S(=O)(=O)c1ccc(C)cc1 (stereo unspecified)	none
O=C(/C=C/c1cccc(Cl)c1)c1nc2ccccc2[nH]1	Measles CPE 58
COc1ccc(S(=O)(=O)N(CC(=O)N2CCN(c3ccccc3)CC2)c2ccccc2)cc1	Measles CPE 41.7
COc1ccc(-c2c(C#N)c(N)nc3c2CCCCCC3)cc1OC	Measles CPE 41.9
COc1cc(C2C(C(C)=O)=C(O)C(=O)N2CCc2c[nH]c3ccccc23)ccc1O (stereo unspecified)	none
O=C(NCCC1=CCCCC1)C1CCN(c2nc3ccccc3o2)CC1	sEH inh 84.8
CC(c1ccccc1)N1CCn2c(nc3cc(NC(=O)NC4CCCCC4)ccc32)C1 (stereo unspecified)	sEH inh 97.2
O=S(=O)(Nc1ccc(Cc2ccncc2)cc1)c1ccc(Br)s1	none
O=C(CCCn1c(=S)[nH]c2ccccc2c1=O)N1CCN(c2cccc(Cl)c2)CC1	Measles CPE 59.0
CCn1c(N2CCN(C(=S)NCCc3ccccc3)CC2)nc2ccccc21	none
CCN(CC(=O)Nc1cccc(Br)c1)Cc1nc2ccccc2c(=O)[nH]1	none
CCN(CC(=O)N1CCOCC1)S(=O)(=O)c1ccc(C)cc1	none
CC1=C(C(=O)OCc2ccccc2)C(c2ccc(C#N)cc2)NC(=O)N1CCCC(=O)O (stereo unspecified)	Measles CPE 31.1 (no result: sEH activator, PTPN22 inh 2, sEH inh, LYP act)
Cc1ccsc1C(=O)OC1CCOC1=O (stereo unspecified)	none (no result: sEH activator, PTPN22 inh 2, sEH inh, LYP act)
Cc1cc(-c2cccs2)n[nH]1	Measles CPE 37 (no result: sEH activator, PTPN22 inh 2, sEH inh, LYP act)

Bioassay records: PubChem, several laboratories
